# Compounds with a hit are over-represented: about 4.1% of the library has one in this group of screens.
# AmpC inh detg: qHTS Inhibitors of AmpC Beta-Lactamase (assay with detergent); P00811; AmpC hydrolysis of nitrocefin, absorbance 480 nm, 0.01% Triton; Potency, µM (doses to about 114 µM), without a hit: at the highest dose activity change, negative = inhibition, actives largely listed as inhibitors; 370,000 compounds, 0.041% hits; AID 485294, 2010;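 also: 0% = no-compound wells and -100% = no-enzyme wells; nearly all actives have a fitted effect of over 25% in size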
# Target sequence (P00811 whole entry, looked up): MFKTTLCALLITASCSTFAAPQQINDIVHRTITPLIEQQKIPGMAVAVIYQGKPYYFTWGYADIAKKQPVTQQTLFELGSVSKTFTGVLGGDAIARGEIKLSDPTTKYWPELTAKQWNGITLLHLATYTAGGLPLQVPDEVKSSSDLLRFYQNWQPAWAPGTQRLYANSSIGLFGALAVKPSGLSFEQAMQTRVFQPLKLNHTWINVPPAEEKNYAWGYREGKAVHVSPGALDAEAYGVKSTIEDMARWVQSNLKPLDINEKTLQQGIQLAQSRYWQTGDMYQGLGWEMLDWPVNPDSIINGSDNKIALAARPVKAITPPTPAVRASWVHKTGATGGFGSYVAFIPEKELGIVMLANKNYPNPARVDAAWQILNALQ
#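 AmpC (5.3 nM in the dispensed reagent) in 20 mM phosphate pH 7.0 with 0.01% (detergent screen) or 0.0001% Triton X-100 was preincubated with compounds for 15 min at room temperature. Nitrocefin was then added from an 800 uM solution, and hydrolysis was followed at 480 nm.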
# Sm TGR block: qHTS Assay for the Inhibitors of Schistosoma Mansoni Peroxiredoxins; Schistosoma mansoni thioredoxin glutathione reductase (TGR), Q962Y6; Potency, µM (titrated, usually from 114 µM), for inactives: at the top dose activity change, negative = inhibition, usual class: inhibitors; AID 485364, 2010; 360,000 compounds, 3% hits; purified TGR, DTNB reduction, TNB absorbance 405 nm; also: nearly all actives have a fitted effect of over 60% in size
#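 TGR 20 nM + NADPH 100 uM (dispensed conc.), cpd preinc 15 min RT; start with NADPH (500 uM addition) then DTNB (15 mM addition). Kinetic TNB absorbance, 405 nm filter. Four-parameter Hill fit across titration.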
# FMDV antiviral: High Throughput Screening for Foot and Mouth Disease Virus Antivirals; FMDV antiviral cell-based qHTS; Potency, µM (top dose mostly 57.9 µM), for inactives: top-dose activity change, negative = inhibition, hits mostly inhibitors; 410,000 compounds, 1.2% hits; AID 1159524, 2015; calls by dose curve; tested in HEK293T cells; also: read-out not given here; nearly all actives have a fitted effect of over 45% in size
# AMA1 RON2 block: qHTS for Inhibitors of AMA1-RON; Towards Development of Antimalarial Drug Lead: Primary Screen | Plasmodium falciparum AMA1 (3D7) - RON2 peptide interaction | AlphaScreen AMA1-biotinylated RON2 peptide binding | Potency, µM (titrated, usually from 58.2 µM), without a hit: top-dose activity change, negative = inhibition, hits mostly inhibitors | 360,000 compounds, 0.2% hits | AID 720542, 2013;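 also: 0% = vehicle wells and -100% = peptide control; nearly all actives have a fitted effect of over 45% in size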
#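 AMA1 (3D7) with his tag at 25 nM final met compounds first, then biotinylated RON2 peptide at 25 nM; detection used donor plus acceptor beads, 10 µg/mL apiece, read by AlphaScreen after 30 min at room temperature.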
# AmpC inh no detg: qHTS Inhibitors of AmpC Beta-Lactamase (assay without detergent). P00811. AID 485341, 2010. AmpC nitrocefin hydrolysis, absorbance 480 nm, 0.0001% Triton. Potency, µM (top dose mostly 57.1 µM), for inactives: at the top dose activity change, negative = inhibition, hits mostly inhibitors. 330,000 compounds, 0.52% hits;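 also: plate controls were no compound for no effect and no enzyme for full effect; nearly all actives have a fitted effect of over 20% in size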
#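 AmpC (5.3 nM in the dispensed reagent) in 20 mM phosphate pH 7.0 with 0.01% (detergent screen) or 0.0001% Triton X-100 was preincubated with compounds for 15 min at room temperature. Nitrocefin was then added from an 800 uM solution, and hydrolysis was followed at 480 nm.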
# An asterisk follows results filed as active; ? = inconclusive; · = not tested or not shown; [ ] = remark or other dose. Unless noted, calls follow the shape of the dose curve; as a rule, active = well fitted curve in the direction sought with a large enough effect; inconclusive = small, poorly fitted or top-dose-only effect, or another doubt; inactive = no such curve, though single readings can be large; an effect the other way counts as inactive or inconclusive. Unless noted, % is scaled to controls: 0 for no effect and ±100 for the full control effect; potency is read from the fitted curve at half-maximal effect.
SMILES,AmpC inh detg,Sm TGR block,FMDV antiviral,AMA1 RON2 block,AmpC inh no detg
CC1(C)CC(=O)C2=C(C1)OC(N)=C(C#N)C2Cc1ccccc1 (stereo not given),-3.2%,-32.2%,-14.1%,2.3%,0.316µM*
O=C(Cn1nnc(-c2ccc(F)cc2)n1)OCC(=O)c1ccccc1,?,10µM*,3.0%,5.4%,-37.2%[11.4 µM]
O=C(/C=C/c1ccc([N+](=O)[O-])cc1)c1cccs1,1.1%,-6.0%,1.6%,-12.1%,-15.8%
Cn1c(SCC(=O)c2ccc3c(c2)NC(=O)CO3)nc2ccccc21,-0.2%,·,31.4%,13.2%,-23.9%
COC/C=C/C1=CC2=CC(=O)C(C)(OC(=O)C3CCCC3)C(=O)C2=CO1 (stereo not given),-0.5%,3.55µM*,0.0%,?,-11.1%
CCCCN(CC)CCNC(=O)Cn1c(=O)c2cccn2c2cccnc21,-6.4%,-1.9%,-11.8%,·,·
COc1ccccc1N1CCN(S(=O)(=O)c2cc(C(=O)Nc3ccc(Oc4ccccc4)cc3)ccc2F)CC1,5.4%,4.7%,?,·,·
COc1ccc(CN(C(=O)c2cc3ccccc3oc2=O)C2CCS(=O)(=O)C2)cc1OC (stereo not given),4.4%,-12.6%,13.4%,3.6%,1.2%
COc1ccccc1C1C=C(c2ccc(Cl)cc2)Nc2nc(-c3ccc(Cl)cc3)nn21 (stereo not given),14.1%,-18.2%,-14.0%,·,·
COc1ccc(/C=C/C(=O)c2cc(F)ccc2OC(=O)c2ccc(OC)c(OC)c2)cc1OC,-4.2%,-0.7%,?,-2.6%,232.8%
Cc1ccc(Nc2c(-c3ccc(C)o3)nc3cnccn23)cc1,-16.5%,10µM*,7.2%,0.0%,3.2%
CCc1ccc(NC(=O)C(Cc2ccccc2)NS(=O)(=O)c2ccc3c(c2)c(=O)n(C)c(=O)n3C)cc1 (stereo not given),-3.6%,-4.9%,2.7%,·,·
[O-][n+]1c2c(c3c4non(O)c4ccc31)CCCC2,-4.6%,-26.0%,·,-1.2%,10µM*
CC(/C=N/Nc1ccc2nncn2n1)=C\c1ccccc1,-2.8%,44.7µM*,14.0%,-1.2%,-32.3%
C=CCN1C(c2cccc(C(F)(F)F)c2)=CS/C1=C(\C#N)c1nnc(N2CCOCC2)n1-c1ccccc1,·,·,-19.2%,0.0%,·
CCOc1ccc(CN2CCN(S(=O)(=O)c3ccc(Cl)cc3)CC2)cc1,3.0%,0.7%,-21.6%,·,·
Cc1ccc(C(=O)NC(=S)NCC2CCCO2)cc1Br (stereo not given),-9.7%,56.2µM*,49.0%,-3.9%,-25.7%
O=C(CSCc1cccc(Br)c1)N=Nc1c(O)[nH]c2ccccc12,?,5.1%,-8.3%,3.2%,-12.1%
CCN(CC)S(=O)(=O)c1ccc(C)c(NC(=S)N2CCN(Cc3ccc4c(c3)OCO4)CC2)c1,8.7%,0.7%,20µM*,-16.2%,67.2%
CCc1ccc(NC(=O)CCc2nnc3n(C)c(=O)c4sccc4n23)cc1,2.5%,2.3%,-11.9%,·,·
CC(C)CCN(C)C1CCN(S(=O)(=O)c2ccc(F)cc2)CC1,-11.9%,-1.4%,-24.3%,-1.2%,10µM*
Cn1c(=O)c2c(n3c4ccccc4nc13)NC(=O)CC2c1ccccc1F (stereo not given),5.8%,-8.7%,-16.4%,·,·
CC(=C\C(=O)O)/C(=C/c1ccc(C)o1)C(=O)O,-9.4%,31.6µM*,-4.8%,-11.7%,-11.0%
CCc1ccc(N2C(=O)CC(c3cc(OC)ccc3OC)C3=C2COC3=O)cc1 (stereo not given),-2.6%,2.1%,-1.6%,·,·
COCCNC(=O)c1cc(-c2cccs2)on1,?,3.7%,69.3%,-2.2%,6.31µM*
CN(C)CCCNC(=O)/C(=C/c1ccc(-c2ccc([N+](=O)[O-])cc2)o1)NC(=O)c1ccccc1,1.7%,0.1%,-27.0%,7.9%,104.1%
CN1/C(=C\C(=S)NC(=O)c2ccc([N+](=O)[O-])cc2)C(C)(C)c2ccccc21,2.1%,-18.6%,5.0%,9.5%,-20.7%
CC1(C)CC2CC(C)(CN2Cc2c(O)ccc3ccccc23)C1 (stereo not given),-1.8%,6.31µM*,-18.8%,6.9%,11.2µM*
CCn1c(-c2ccccc2F)nc2cc(NC(C)=O)cc(C(=O)NCc3ncc(C)[nH]3)c21,·,·,4.2%,·,·

# Screens: PubChem, National Center for Advancing Translational Sciences (NCATS)
